Records with an inconclusive call do not appear. The source made the active and inactive calls. Unless noted, calls follow the shape of the dose curve; as a rule, active = well fitted curve in either direction with a large enough effect (not every such curve was filed as active); inconclusive = small, poorly fitted or top-dose-only effect, or another doubt; inactive = flat fitted curve, though single readings scatter.
Experiments:
[1] = molecular target: Lysosomal acid glucosylceramidase (Homo sapiens) (UniProt P04062); test: Glucocerebrosidase-p2 (AID 348; in the data active = potency below about 10 µM; also: potency is read from the fitted curve at half-maximal effect); conditions: purified GBA, blue fluorogenic substrate, 40 min
Summary of the method: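 Normal human glucocerebrosidase (0.2 nM) with blue fluorogenic substrate (80 uM final) in citrate/phosphate pH 5.9 with 10mM sodium taurocholate, 0.01% tween-20; 40 min RT, NaOH/glycine stop; fluorescence Ex 365/Em 440; AC50 from a titration from 0.6 nM upwards.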

[2] = AP1 Signaling Pathway (AID 357); conditions: ME-180 AP-1-bla reporter, EGF-induced, beta-lactamase ratio, 5 h; at 7.69 µM (top of the series) unless noted; also: % is scaled to controls: 0 for no effect and ±100 for the full control effect
Summary of the method: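 ME-180 cells with beta-lactamase reporter under AP-1 response element, stimulated with EC50 EGF; compounds tested in titration series, 5 h at 37 °C. CCF4 substrate added 2.5 h at room temperature; 460/530 nm emission ratio gave %activity and AC50.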

[3] = molecular target: Cytochrome P450 1A2 (Homo sapiens) (UniProt P05177); test: p450-cyp1a2 (AID 410; calls by dose curve; also: potency is read from the fitted curve at half-maximal effect;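 as to activity change, negative = inhibition: -100% = full effect of reference inhibitor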); conditions: recombinant CYP1A2, luciferin-ME demethylation, luminescence; series mostly up to 11.4 µM
Summary of the method: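 Luminescent demethylation readout: Luciferin-ME (100uM, equal to Km) turned over by 20nM CYP1A2 for 60 min at room temperature after NADPH regeneration addition, following 10 min compound preincubation. Normalization used 57 uM furafylline as full inhibition.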

[4] = NFAT Signaling Pathway (AID 444); conditions: Jurkat NFAT-bla M1, carbachol, beta-lactamase ratio, 5 h; at 7.69 µM (top of the series) unless noted;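 also: carbachol stimulus at about its EC50 of 1 µM final; % is scaled to controls: 0 for no effect and ±100 for the full control effect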
Summary of the method: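 Jurkat cells carrying an NFAT-driven β-lactamase reporter and co-transfected muscarinic M1 receptor were treated with compound plus carbachol (1 uM final, an EC50 level) for 5 h at 37 °C. CCF4 loading followed for 1 h at RT; 460/530 nm ratio gave %activity.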

[5] = Stat Signaling Pathway (AID 446); conditions: ME-180 (cervical carcinoma) SIE beta-lactamase reporter, IL-6 stimulated, 5 h; at 7.69 µM (top of the series) unless noted;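 also: ME-180 cervical cancer cells given 40 pM IL-6 alongside compound; SIE-controlled beta-lactamase reporter measured as 460/530 nm FRET emission ratio; % is scaled to controls: 0 for no effect and ±100 for the full control effect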
Summary of the method: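 FRET read-out (405 nm excitation, 460/530 nm emission) of a beta-lactamase reporter under a STAT-inducible element in ME-180 cervical carcinoma cells. Cells with compound receive 40 pM IL-6 for 5 h. Values are normalised to AC90 stimulation and AC90 JAK-inhibitor controls.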

[6] = molecular target: Glucocorticoid receptor (Homo sapiens) (UniProt P04150); test: GR-GFP Redistribution (AID 450;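 active = compounds whose dose series gives a full or clear partial fitted curve of increased nuclear translocation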; also: potency is read from the fitted curve at half-maximal effect); conditions: U2OS GR-GFP nuclear translocation, laser cytometry, 2 h
[7] = molecular target: Glucocorticoid receptor (Homo sapiens) (UniProt P04150); test: GR-EFC Redistribution (AID 451; calls by dose curve; also: potency is read from the fitted curve at half-maximal effect); conditions: CHO-K1 GR-EFC translocation, beta-gal luminescence, 2 h
Summary of the method: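 CHO-K1 cells stably expressing nuclear-localized β-gal enzyme acceptor and GR fused C-terminally to the enzyme donor fragment; ligand-driven nuclear translocation restores β-gal by complementation. Compounds titrated up to 46 uM final, 2 h at 37 °C; luminescence read.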

[8] = molecular target: Mitogen-activated protein kinase 10 (Mus musculus) (UniProt Q61831); test: JNK3 AlphaScreen Assay (AID 530); conditions: JNK3 lysate, c-Jun phosphorylation; series mostly up to 11.4 µM;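 also: kinase came from lysate of stimulated human HepG2 cells; signal reports phosphorylation of biotinylated GST-cJun 1-79 at Ser73 with 10 µM ATP; % is scaled to controls: 0 for no effect and ±100 for the full control effect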
Summary of the method: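 Phosphorylation of biotinylated GST-cJun(1-79) at Ser73 is measured by AlphaScreen proximity luminescence. Enzyme is JNK3 in HepG2 lysates activated with interleukin-1beta and tumor necrosis factor alpha; ATP is 10 uM final.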

[9] = molecular target: 3',5'-cyclic-AMP phosphodiesterase 4B (Homo sapiens) (UniProt Q07343); test: qHTS Assay for Inhibitors of PDE-IV (AID 607; active = well fitted activation curve with a large enough effect in the main read-out, with a control signal flat, not every such curve was filed as active; also: % of control where 0% means no effect); conditions: HEK293 ACTOne CNG channel cells, membrane potential fluorescence; series mostly up to 22.9 µM
Summary of the method: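 Cell-based read-out of cAMP via a modified cyclic nucleotide-gated channel and membrane potential dye (535/590 nm) in HEK293 cells expressing PDE4 endogenously. Compounds tested up to 22.9 uM final; 100 uM RO 20-1724 reference.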

Glucocorticoid receptor (Homo sapiens), sequence (P04150 whole entry, looked up, the tested form may be a part): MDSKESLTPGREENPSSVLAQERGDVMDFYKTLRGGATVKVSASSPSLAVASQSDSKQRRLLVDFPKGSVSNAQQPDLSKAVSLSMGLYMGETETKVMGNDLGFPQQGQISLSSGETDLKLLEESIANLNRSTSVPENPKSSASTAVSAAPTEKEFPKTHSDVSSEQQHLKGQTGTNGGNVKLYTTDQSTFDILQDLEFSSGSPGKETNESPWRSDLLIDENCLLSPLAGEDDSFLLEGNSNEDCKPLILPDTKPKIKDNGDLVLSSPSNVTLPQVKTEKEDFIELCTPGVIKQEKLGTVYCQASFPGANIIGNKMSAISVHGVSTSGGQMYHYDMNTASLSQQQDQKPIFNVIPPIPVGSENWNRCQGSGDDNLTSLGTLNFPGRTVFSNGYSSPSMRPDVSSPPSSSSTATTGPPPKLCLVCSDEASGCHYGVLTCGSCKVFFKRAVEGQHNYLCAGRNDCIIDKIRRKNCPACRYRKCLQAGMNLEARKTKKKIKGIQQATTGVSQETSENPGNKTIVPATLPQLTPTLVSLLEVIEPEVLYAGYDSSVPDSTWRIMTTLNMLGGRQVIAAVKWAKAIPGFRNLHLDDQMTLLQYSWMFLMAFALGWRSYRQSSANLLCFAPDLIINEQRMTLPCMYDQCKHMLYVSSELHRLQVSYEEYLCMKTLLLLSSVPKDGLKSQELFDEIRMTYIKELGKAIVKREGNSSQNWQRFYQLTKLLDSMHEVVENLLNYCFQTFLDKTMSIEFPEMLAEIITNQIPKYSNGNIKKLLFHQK
Cytochrome P450 1A2 (Homo sapiens), sequence (P05177 whole entry, looked up): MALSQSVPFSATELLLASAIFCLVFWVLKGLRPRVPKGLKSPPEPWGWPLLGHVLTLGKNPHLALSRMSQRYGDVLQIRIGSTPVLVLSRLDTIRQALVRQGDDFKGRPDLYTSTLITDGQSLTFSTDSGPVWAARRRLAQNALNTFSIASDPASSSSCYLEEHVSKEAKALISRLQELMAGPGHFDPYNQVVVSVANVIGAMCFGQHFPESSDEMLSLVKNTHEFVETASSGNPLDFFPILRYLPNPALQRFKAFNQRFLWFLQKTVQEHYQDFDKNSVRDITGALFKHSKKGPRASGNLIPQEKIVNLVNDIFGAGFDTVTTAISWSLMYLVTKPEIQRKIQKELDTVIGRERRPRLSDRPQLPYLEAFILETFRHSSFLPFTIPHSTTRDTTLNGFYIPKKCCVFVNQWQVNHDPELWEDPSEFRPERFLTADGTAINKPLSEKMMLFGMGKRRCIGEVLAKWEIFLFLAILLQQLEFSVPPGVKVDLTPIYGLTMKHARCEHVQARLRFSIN
Lysosomal acid glucosylceramidase (Homo sapiens), sequence (P04062 whole entry, looked up): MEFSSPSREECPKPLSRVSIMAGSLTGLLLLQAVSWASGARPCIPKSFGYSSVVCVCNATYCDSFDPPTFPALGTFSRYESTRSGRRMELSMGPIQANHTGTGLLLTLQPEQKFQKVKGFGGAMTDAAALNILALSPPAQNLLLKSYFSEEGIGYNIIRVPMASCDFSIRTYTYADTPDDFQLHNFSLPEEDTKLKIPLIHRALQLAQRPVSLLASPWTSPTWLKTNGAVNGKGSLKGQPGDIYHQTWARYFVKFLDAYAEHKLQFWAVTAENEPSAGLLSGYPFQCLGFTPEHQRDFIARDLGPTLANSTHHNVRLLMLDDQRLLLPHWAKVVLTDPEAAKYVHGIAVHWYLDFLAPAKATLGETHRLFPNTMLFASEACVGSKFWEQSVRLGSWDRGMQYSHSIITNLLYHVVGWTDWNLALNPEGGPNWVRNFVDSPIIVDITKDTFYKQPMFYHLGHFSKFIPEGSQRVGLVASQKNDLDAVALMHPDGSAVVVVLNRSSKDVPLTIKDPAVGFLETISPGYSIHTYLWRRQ
3',5'-cyclic-AMP phosphodiesterase 4B (Homo sapiens), sequence (Q07343 whole entry, looked up): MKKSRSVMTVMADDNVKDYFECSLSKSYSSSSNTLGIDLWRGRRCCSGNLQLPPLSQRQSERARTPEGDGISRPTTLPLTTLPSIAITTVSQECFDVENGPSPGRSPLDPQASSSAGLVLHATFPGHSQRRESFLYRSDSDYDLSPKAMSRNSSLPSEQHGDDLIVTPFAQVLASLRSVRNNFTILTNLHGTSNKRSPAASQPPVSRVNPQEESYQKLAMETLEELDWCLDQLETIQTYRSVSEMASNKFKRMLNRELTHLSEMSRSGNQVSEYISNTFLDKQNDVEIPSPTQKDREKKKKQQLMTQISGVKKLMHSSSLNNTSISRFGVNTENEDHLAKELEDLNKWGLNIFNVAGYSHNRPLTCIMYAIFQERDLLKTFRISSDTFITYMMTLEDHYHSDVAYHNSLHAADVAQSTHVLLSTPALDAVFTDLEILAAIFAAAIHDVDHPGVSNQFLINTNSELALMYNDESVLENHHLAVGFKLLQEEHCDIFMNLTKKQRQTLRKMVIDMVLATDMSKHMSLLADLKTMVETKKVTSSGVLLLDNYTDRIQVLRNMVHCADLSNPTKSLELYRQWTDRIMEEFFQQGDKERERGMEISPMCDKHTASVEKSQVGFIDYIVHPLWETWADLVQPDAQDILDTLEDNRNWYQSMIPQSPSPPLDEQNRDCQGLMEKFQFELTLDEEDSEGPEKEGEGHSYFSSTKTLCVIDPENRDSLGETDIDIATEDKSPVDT

C[C@@H](CS(=O)(=O)Cc1ccccc1)C(N)=O
inactive: Potency [1] > 11.4 µM | activity change, negative = inhibition [2] 8.67% | Potency [3] | activity change, negative = inhibition [4] 5.68% | activity, negative = inhibition [5] 3.43% | Potency [6] > 46 µM | Potency [7] > 9.22 µM | Potency [8] | Potency [9]

O=C(O)CCC(O)=C1S(=O)(=O)OCCOS1(=O)=O
inactive: Potency [1] > 11.4 µM | activity change, negative = inhibition [2] -1.99% | Potency [3] | activity change, negative = inhibition [4] 2.36% | activity, negative = inhibition [5] 2.62% | Potency [6] > 46 µM | Potency [7] > 9.22 µM | Potency [8] | Potency [9]

O=C(O)Cn1ccnc1[N+](=O)[O-]
inactive: Potency [1] > 11.4 µM | activity change, negative = inhibition [2] 9.71% | Potency [3] | activity change, negative = inhibition [4] -1.99% | activity, negative = inhibition [5] 6.87% | Potency [6] > 46 µM | Potency [7] > 9.22 µM | Potency [8] | Potency [9]

NCOC(=O)Cc1ccc(Br)cc1
inactive: Potency [1] > 11.4 µM | activity change, negative = inhibition [2] 2.56% | activity change, negative = inhibition [4] 11% | activity, negative = inhibition [5] 5.96% | Potency [6] > 46 µM | Potency [7] > 9.22 µM | Potency [8] | Potency [9]
active: Potency [3] 0.2 µM

N=C(N)SCc1cc(Cl)cc(Cl)c1O
inactive: Potency [1] > 11.4 µM | activity change, negative = inhibition [2] 3.73% | activity change, negative = inhibition [4] 5.42% | activity, negative = inhibition [5] 2.98% | Potency [6] > 46 µM | Potency [7] > 9.22 µM | Potency [8] | Potency [9]
active: Potency [3] 5.01 µM

Cc1ccc(NC(=O)c2ccccc2C(=O)O)cc1C
inactive: Potency [1] > 11.4 µM | activity change, negative = inhibition [2] -1.74% | activity change, negative = inhibition [4] -27.9% | activity, negative = inhibition [5] -5.42% | Potency [6] > 46 µM | Potency [7] > 9.22 µM | Potency [8] | Potency [9]
active: Potency [3] 3.98 µM

N#CC[N+]1(Cc2ccccn2)CCCC1
inactive: Potency [1] > 11.4 µM | activity change, negative = inhibition [2] -12.2% | activity change, negative = inhibition [3] 3.4% [at 2.29 µM] | activity change, negative = inhibition [4] 0.385% | activity, negative = inhibition [5] -1.41% | Potency [6] > 46 µM | Potency [7] > 9.22 µM | Potency [8] | Potency [9]

CC(C)(C)OC(=O)[C@H]([C@@H]1N[C@@H](C(=O)O)C(C)(C)S1)N1C(=O)c2ccccc2C1=O
inactive: Potency [1] > 11.4 µM | activity change, negative = inhibition [2] -0.34% | activity change, negative = inhibition [3] -1.4% [at 2.29 µM] | activity change, negative = inhibition [4] -5.29% | activity, negative = inhibition [5] 3.62% | Potency [6] > 46 µM | Potency [7] > 9.22 µM | Potency [8] | Potency [9]

Nc1nc(SCc2ccccc2Cl)cc(C(=O)O)n1
inactive: Potency [1] > 11.4 µM | activity change, negative = inhibition [2] -13.8% | activity change, negative = inhibition [3] 6.2% [at 2.29 µM] | activity change, negative = inhibition [4] 1.52% | activity, negative = inhibition [5] 4.58% | Potency [6] > 46 µM | Potency [7] > 9.22 µM | Potency [8] | Potency [9]

O=C(O)c1ccccc1NCn1c(=S)sc2ccccc21
active: Potency [3] 0.501 µM
inactive: Potency [1] > 11.4 µM | activity change, negative = inhibition [2] 5.4% | activity change, negative = inhibition [4] 7.61% | activity, negative = inhibition [5] -1.41% | Potency [6] > 46 µM | Potency [7] > 9.22 µM | Potency [8] | Potency [9]

CN(C)Cc1cc(Cl)c(O)c(CN(C)C)c1
inactive: Potency [1] > 11.4 µM | activity change, negative = inhibition [2] 0.0803% | Potency [3] | activity change, negative = inhibition [4] 15.1% | activity, negative = inhibition [5] -1.91% | Potency [6] > 46 µM | Potency [7] > 9.22 µM | Potency [8] | Potency [9]

O=C(O)[C@H](CCc1ccccn1)c1ccccc1
inactive: Potency [1] > 11.4 µM | activity change, negative = inhibition [2] -0.682% | Potency [3] | activity change, negative = inhibition [4] -1.01% | activity, negative = inhibition [5] 0.534% | Potency [6] > 46 µM | Potency [7] > 9.22 µM | Potency [8] | Potency [9]

N[C@@H](CSCc1ccccc1)C(=O)O
inactive: Potency [1] > 11.4 µM | activity change, negative = inhibition [2] 14.5% | Potency [3] | activity change, negative = inhibition [4] 3.49% | activity, negative = inhibition [5] -2.8% | Potency [6] > 46 µM | Potency [7] > 9.22 µM | Potency [8] | Potency [9]

O=C(O)c1ccc(C(=O)c2ccccc2)c(C(=O)O)c1
inactive: Potency [1] > 11.4 µM | activity change, negative = inhibition [2] 21.3% | activity change, negative = inhibition [3] 3.1% [at 2.29 µM] | activity change, negative = inhibition [4] 2.06% | activity, negative = inhibition [5] 5.54% | Potency [6] > 46 µM | Potency [7] > 9.22 µM | Potency [8] | Potency [9]

O=C(O)c1cccc(C(=O)O)c1S(=O)Cc1ccccc1 (centres undefined)
inactive: Potency [1] > 11.4 µM | activity change, negative = inhibition [2] 5.26% | Potency [3] | activity change, negative = inhibition [4] 7.39% | activity, negative = inhibition [5] 6.2% | Potency [6] > 46 µM | Potency [7] > 9.22 µM | Potency [8] | Potency [9]

COc1cccc2c1C(=O)c1c(O)c3c(c(O)c1C2=O)C[C@@](O)(C(=O)CO)C[C@H]3O[C@H]1C[C@@H](N)[C@H](O)[C@@H](C)O1.[W]
inactive: Potency [1] > 11.4 µM | activity change, negative = inhibition [2] 0.391% | Potency [3] | activity change, negative = inhibition [4] -27.2% | activity, negative = inhibition [5] 14.9% | Potency [6] > 46 µM | Potency [7] > 9.22 µM | Potency [8] | Potency [9]

From PubChem BioAssay (NCATS)
